Screens deposited in PubChem by Sanford-Burnham Center for Chemical Genomics.
Hits are enriched below; roughly 4% of the tested compounds scored in any of these assays.
CF NFkB inh = inhibitors of cystic fibrosis induced NF-kB; KKLEB NF-kB-GFP reporter, PAF-induced, GFP fluorescence overnight; inhibition, % at 5 µM; 0.86% of 360,000 active;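 active = at least 50% inhibition at 5 µM, scaled per plate between neutral and stimulator controls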;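 also: PAF is a Pseudomonas aeruginosa culture filtrate used as stimulus; plate controls were PAF-stimulated DMSO wells for no effect and unstimulated DMSO wells for full effect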
TWEAK Fn14 block = inhibitors of TWEAK-Fn14 interaction signaling. TWEAK-stimulated Fn14 reporter cells, luciferase luminescence, 8 h. inhibition, % at 10 µM. 2% of 360,000 active; in the data active = inhibition above about 50%
TROY signal inh = TROY signaling inhibition; Q293 LMP1-TROYcd NF-kB luciferase reporter, 4 h; inhibition, % at 10 µM; 0.98% of 360,000 active; AID 1347056;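 active = compounds whose plate-normalised and pattern-corrected inhibition of the luciferase reporter signal at the single screening dose is 50% or more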
HIF-2a inh = inhibitors of HIF-2a. AID 624352. 786-0 RCC cells HIF-2a reporter, luciferase luminescence, overnight. 0.72% of 360,000 active. inhibition, % at 18.8 µM;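 active = inhibition of the luminescence signal of 40% or more relative to plate controls, in a single-dose primary screen at 18.75 µM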
Peg3 promoter = inhibitors of Peg3 promoter. HeLa PEG-Prom luciferase reporter, luminescence, overnight. inhibition, % at 20 µM. 1.7% of 360,000 active;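 active = inhibition of at least 50% at 20 µM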
KKLEB cytotox = CF airway cell cytotoxicity counter-screen | KKLEB CF airway cells viability, ATPlite luminescence, overnight; active compounds read low; cells stimulated with P. aeruginosa culture filtrate | activity change (cytotoxicity), % at 5 µM | 0.36% of 360,000 active | AID 602141;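 active = corrected activity change at or below -50% at 5 µM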
An asterisk follows results filed as active; . = no result shown.

SMILES	CF NFkB inh	TWEAK Fn14 block	TROY signal inh	HIF-2a inh	Peg3 promoter	KKLEB cytotox
O=C(OCCc1cc2ccccc2c(=O)o1)c1ccc(C(F)(F)F)cc1	-3.0	-2.4	-25.6	-2.0	-12.8	10.6
Cc1[nH][nH]c(=O)c1C(c1c(C)[nH][nH]c1=O)c1cn(Cc2ccc(F)cc2)c2ccccc12	14.8	14.5	14.6	10.5	63.8*	-14.4
O=C(N/N=C/c1ccccc1C(=O)O)c1cccc(S(=O)(=O)N2CCOCC2)c1	-31.6	7.7	-2.4	10.7	-18.5	28.8
CCOC(=O)c1cccc(NC(=O)/C=C/c2ccc([N+](=O)[O-])cc2)c1	-28.2	78.6*	56.6*	-25.2	-37.3	8.6
O=C(Nc1ccccc1O)c1ccc2c(c1)C(=O)N(Cc1ccco1)C2=O	5.0	-3.5	12.1	17.3	63.6*	3.4
C[n+]1cccc(C(=O)NNC(=O)C23CC4CC(CC(C4)C2)C3)c1	11.2	0.9	51.8*	20.5	11.3	9.5
O=C(O[C@@H]1OC2COC(=O)c3cc(O)c(O)c(O)c3-c3c(cc(O)c(O)c3O)C(=O)O[C@@H]([C@H]1O)[C@@H]2O)c1cc(O)c(O)c(O)c1	7.8	75.3*	-19.6	7.7	13.9	-26.6
COC(=O)c1ccccc1S(=O)(=O)C(C)(C)C	9.3	-24.7	24.9	15.8	3.9	-2.3
O=C(Nc1ccccc1)C1COc2ccccc2O1 (configuration not stated)	3.9	80.5*	-15.7	-184.5	-87.7	-3.6
CC(Oc1ccc(Br)cc1)C(=O)NCCCN1CCCC1=O (configuration not stated)	-16.1	12.2	-10.7	4.2	11.3	4.9
CN(C)CCOc1ccc(-c2c(-c3ccsc3)sc3ccccc23)cc1	42.5	-29.6	-5.5	-2.0	98.5*	-31.4
CSc1ccc2c(c1)N(CCC1CCCCN1C)c1ccccc1S2 (configuration not stated)	28.6	-15.4	-7.3	-18.6	99.1*	-8.7
Cc1ccc(C(=O)COC(=O)c2cccc(NC(=O)c3ccc([N+](=O)[O-])cc3[N+](=O)[O-])c2)cc1	-6.9	42.8	58.8*	-86.8	-45.5	-6.1
O=C(Nc1ccccc1)C1=C[C@H](C2CCCCC2)C[C@H](OCCCCO)O1	11.3	57.5*	66.7*	-173.8	-156.7	-11.2
CCC1Oc2ccc(C)cc2N(CC(=O)N2CCOCC2)C1=O (configuration not stated)	10.2	-3.9	-12.2	1.7	-1.9	-7.0
CC(C)N1C(=O)S/C(=C/c2ccc(Sc3nc4ccccc4[nH]3)o2)C1=O	16.4	89.3*	58.8*	-31.5	24.7	-12.4
Cc1nc2c(=O)[nH]n(C)c2nc1C	-4.5	-4.5	8.2	9.2	2.9	-4.5
CCOc1ccc(OCC(=O)N(CCC2=CCCCC2)c2c(N)n(Cc3ccccc3)c(=O)[nH]c2=O)cc1	71.8*	19.8	10.7	4.1	82.7*	-61.5*
Cc1ccccc1CS(=O)(=O)c1ccc(C(=O)N2CCC(C)CC2)cc1[N+](=O)[O-]	18.3	56.5*	2.5	13.0	30.0	-12.5
O=C(Nc1nc2ccccc2n1CCN1CCOCC1)c1cn(-c2ccccc2)nc1-c1ccccc1	2.6	29.0	13.3	12.1	84.2*	-19.2
O=C(c1cnn2c(-c3ccccc3)cc(-c3ccccc3)nc12)N1CCN(Cc2ccccc2)CC1	2.5	28.5	36.9	5.6	40.3	-4.0
Cc1cc(-c2ccccc2)nc2cc(C(=O)N(Cc3ccccc3)Cc3ccccc3)nn12	31.9	3.6	.	15.3	58.1*	-15.1
CC(=O)Nc1ccc(NC(=O)c2c(C)nc3ccccn23)cc1	-7.1	-9.4	-6.1	-16.5	-18.3	0.3
CCCOc1ccc(/C=C2/C(=O)ON=C2C)cc1OCC	2.5	4.0	-18.1	35.8	50.4*	-8.3
CN(C)CCNC(=O)C(c1ccccc1)c1ccccc1	10.8	-4.5	-6.9	8.7	9.5	0.4
SMILES	CF NFkB inh	TWEAK Fn14 block	TROY signal inh	HIF-2a inh	Peg3 promoter	KKLEB cytotox
COc1ccc2c(CN3CCN(Cc4ccccc4)CC3)cc(=O)oc2c1	12.0	2.8	-9.1	11.9	0.5	-7.6
O=S(=O)(Nc1c(S(=O)(=O)c2ccccc2)c2nc3ccccc3nc2n1C1CCCCC1)c1ccccc1	25.6	98.0*	64.3*	-2.9	21.6	0.8
Cc1csc2ncnc(N3CCN(C(=S)Nc4ccc(F)cc4F)CC3)c12	32.6	54.5*	89.8*	23.9	15.8	-5.0
Cc1nn(C)c2ncc(C(=O)c3cc(F)ccc3O)cc12	11.2	-0.3	-22.6	13.0	13.8	-8.3
Cc1cc(/C=N/NC(=O)c2ccncc2)c(C)n1-c1ccccc1	-5.8	-16.1	-31.5	-173.7	-138.6	2.0
C=CCOc1ccc(/C=C2/C(=O)ON=C2C)cc1OC	4.2	-3.8	-17.9	27.2	46.8	0.6
CCCCCCc1cc2cc(S(=O)(=O)c3ccc(C)cc3)c(=O)oc2cc1O	24.9	0.6	50.8*	-3.4	39.5	-9.6
CC1=NNC(=O)/C1=C\c1cn(-c2ccccc2)nc1-c1ccccc1	93.5*	106.4*	89.7*	95.4*	104.4*	-42.5
O=S(=O)(NCc1cccs1)c1ccc(Br)cc1	4.7	4.0	-16.4	-18.1	-29.0	21.2
O=C(NC(Nc1nc2ccc([N+](=O)[O-])cc2s1)(C(F)(F)F)C(F)(F)F)c1cccnc1	54.9*	51.4*	14.8	11.7	12.4	-47.5
C[C@]12C=CC(=O)C=C1CC[C@H]1[C@@H]3C[C@@H](O)[C@](O)(C(=O)CO)[C@@]3(C)C[C@H](O)[C@@]12F	76.8*	-6.8	-3.3	23.2	-9.4	-15.5
CCCCC(=O)Nc1cc2nn(-c3ccc(OC)cc3)nc2cc1C	6.7	-43.0	-33.4	-97.2	-84.0	-4.9
COc1ccc(C(=O)N2CCN(CCc3ccccc3)CC2)cc1[N+](=O)[O-]	-31.2	-9.8	16.0	-11.3	18.4	3.4
C[C@H]1CN([C@@H](C)CO)C(=O)c2cccc(NC(=O)Nc3ccc(C(F)(F)F)cc3)c2O[C@@H]1CN(C)Cc1ccc(Cl)c(Cl)c1	67.8*	17.8	2.4	-35.7	97.0*	-48.4
CCc1cccc(NS(=O)(=O)c2csc(C(N)=O)c2)c1	2.2	2.4	17.3	15.4	11.0	-3.9
O=C(/C=C/c1ccco1)Nc1ccc(Oc2ccc(Cl)cc2)cc1	-0.9	51.3*	6.2	-51.3	13.1	-8.5
COc1cc(NC(=O)COC(=O)Cc2ccsc2)cc(OC)c1	-2.1	4.9	3.9	9.2	8.2	8.6
CC1C(=O)CCC1(C(=O)O)c1ccccc1 (configuration not stated)	1.4	97.8*	-2.5	19.0	4.5	4.6
S=C(N/N=C1\CCc2ccccc21)NC1CCCCC1	14.6	74.2*	70.9*	-41.2	-21.0	-6.3
CCNc1nc(NCC)nc(OCCOC(=O)COc2ccc(Cl)cc2Cl)n1	3.3	86.2*	.	5.7	2.1	-6.2
[O-][n+]1onc2c1CCc1c-2nn(-c2ccccc2Cl)[n+]1[O-]	0.5	24.8	5.0	4.3	47.4	-12.9
